Bioassay records from PubChem BioAssay.
Most compounds without a hit are left out; they make up all but 3.3% or so of the library.
sPLA2-III inh: human group III sPLA2 inhibitors, primary screen, biochemical, QFRET, BODIPY PC-A2 liposome substrate | Group 3 secretory phospholipase A2 (Homo sapiens), Q9NZ20 | QFRET BODIPY PC-A2 liposome hydrolysis, fluorescence | inhibition, % at 12.2 µM | 370,000 tested, 0.56% active;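 active means inhibition above mean plus 3 SD of compounds lying within the high and low control bounds, cut at about 19% in these data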;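 further: 0% = median of test compound wells and 100% = no enzyme DMSO wells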
Target sequence (Q9NZ20 whole entry, looked up): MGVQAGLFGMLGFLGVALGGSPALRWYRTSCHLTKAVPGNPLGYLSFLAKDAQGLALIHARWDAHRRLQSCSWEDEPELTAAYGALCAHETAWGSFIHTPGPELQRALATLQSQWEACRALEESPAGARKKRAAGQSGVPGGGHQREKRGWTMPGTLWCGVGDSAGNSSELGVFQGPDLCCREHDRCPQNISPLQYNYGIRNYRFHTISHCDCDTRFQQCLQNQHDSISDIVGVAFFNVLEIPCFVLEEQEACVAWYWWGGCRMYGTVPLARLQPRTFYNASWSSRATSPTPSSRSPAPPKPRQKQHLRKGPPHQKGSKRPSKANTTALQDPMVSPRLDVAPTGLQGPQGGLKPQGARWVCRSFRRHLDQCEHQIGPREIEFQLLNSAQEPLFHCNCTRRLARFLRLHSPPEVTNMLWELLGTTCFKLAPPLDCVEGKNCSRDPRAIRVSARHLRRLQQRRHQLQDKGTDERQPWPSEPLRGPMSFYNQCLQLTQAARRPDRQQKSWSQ
GRIN3A LBD mod: binders of NR3A ligand-binding domain, primary screen, biophysical, differential scanning fluorimetry, uHTS | 340,000 tested, 2.5% active | NR3A LBD differential scanning fluorimetry, Tm shift; 0% = protein alone, 100% = glycine-bound protein | Tm shift relative to glycine control, % at 25 µM | Glutamate receptor ionotropic, NMDA 3A (GRIN3A) ligand-binding domain;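 active means melting temperature shift of at least 10% of the positive control shift, at one fixed dose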
UBC13 polyUb: UBC13 polyubiquitin chain formation inhibitors, primary screen, biochemical, TR-FRET, uHTS | 330,000 tested, 0.47% active | AID 485273, 2010 | inhibition, % at 20 µM; in the data active means inhibition above about 45%, passing the limit was not always enough; inconclusive means no clear call, values can overlap the other calls
Target sequence (P61088 whole entry, looked up): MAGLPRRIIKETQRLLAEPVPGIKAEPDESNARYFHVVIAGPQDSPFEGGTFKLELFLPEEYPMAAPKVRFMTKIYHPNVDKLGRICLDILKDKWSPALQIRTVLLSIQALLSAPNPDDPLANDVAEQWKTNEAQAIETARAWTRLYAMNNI
SUMO HTRF inh: inhibitors of in vitro SUMOylation cascade, primary screen, biochemical, HTRF, uHTS | SUMO-conjugating enzyme UBC9 (Homo sapiens), P63279 | HTRF SUMOylation assay, SAE1/SAE2 + UBC9 | inhibition, % at 35 µM | 290,000 tested, 0.36% active; in the data active means inhibition above about 50%, passing the limit was not always enough; inconclusive means no clear call, values can overlap the other calls
hGIII sPLA2 conf: human group III sPLA2 inhibitors, confirmation, biochemical, QFRET, triplicate; shares compounds with sPLA2-III inh; recombinant hGIII-sPLA2, BODIPY PC-A2 QFRET fluorescence; inhibition, % at 12.2 µM; 2,000 tested, 34% active; AID 743280, 2014;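 active means mean inhibition across triplicates above the hit cutoff set in the earlier primary screen, cut at about 19% in these data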;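 further: 0% = enzyme with DMSO and 100% = DMSO wells lacking enzyme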
BODIPY interf: 535nm fluorescence optical interference, confirmation, artefact control for HGIII-sPLA2 inhibitor project, biochemical, QFRET; shares compounds with sPLA2-III inh; BODIPY FL product fluorescence interference; inhibition, % at 12.2 µM; 2,000 tested, 8.5% active; AID 743282, 2014;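 active means average inhibition above the solvent-only control mean plus 3 SD, cut at about 6% in these data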;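 further: 0% = DMSO with substrate plus product and 100% = DMSO with substrate alone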
BODIPY interf DR: 535nm fluorescence optical interference, dose response, artefact control for HGIII-sPLA2 inhibitor project, biochemical, QFRET; 240 tested, under 10 active; shares compounds with sPLA2-III inh; IC50, µM; BODIPY FL product fluorescence interference, cell-free;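 active means IC50 at or below 10 µM; inactive means IC50 above 10 µM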
Numbers without * were called inactive; ? = inconclusive; nt = not tested or not shown.

SMILES | sPLA2-III inh | GRIN3A LBD mod | UBC13 polyUb | SUMO HTRF inh | hGIII sPLA2 conf | BODIPY interf | others
CC(C)(C)OC(=O)NCCc1ccccc1/C=C/S(=O)(=O)NC1CCCC1 | 10 | nt | nt | nt | nt | nt
CC12COC3(C(=O)Nc4ccc(Cl)cc4)CC1CCC32C (stereo not given) | -7 | -2 | 0 | 2 | nt | nt
CN1[C@H](Cc2ccccc2)COc2cc(N3CCSCC3)ccc2S1(=O)=O | -2 | nt | nt | nt | nt | nt
c1ccc2c(-c3c[nH]c4ccccc34)c3ccccc3nc2c1 | -9 | 0 | 5 | -20 | nt | nt
N#CC(C#N)=c1ccc2c(c1)N1C3=C(CCCC3)CC3CCCCC31N=2 (stereo not given) | 13 | -5 | -29 | -40 | nt | nt
COC(=O)[C@]12CCCCC=C1N(Cc1ccc(OC)cc1)C(=O)[C@@H]2CC(=O)NCc1ccccc1 | -6 | nt | nt | nt | nt | nt
CCOC(=O)[C@@H](NC(=O)[C@@H]1CC=C[C@@H]2CCN(Cc3ccc(Cl)cc3)C(=O)[C@@H]21)C(C)C | -5 | nt | nt | nt | nt | nt
COc1cccc(OC(C)CCN2CCC(C(O)(c3ccccc3)c3ccccc3)CC2)c1 (stereo not given) | -17 | nt | nt | nt | nt | nt
Cc1ccc(NC(=O)CN(C)S(=O)(=O)c2cccc3cccnc23)cc1C | -9 | -5 | 2 | 5 | nt | nt
Cc1ccc(CNC(=O)O[C@H]2CC[C@@]34CCCN3C(=O)CCC[C@H]4C2)cc1 | 3 | nt | nt | nt | nt | nt
C#CCNC(=O)C[C@H]1C(=O)N(CC=C)C2=CCCC[C@@]21C(=O)OCC | 4 | nt | nt | nt | nt | nt
CCOC(=O)Cn1c(=O)c2c(nc3n2CCCN3Cc2ccccc2)n(C)c1=O | 2 | -1 | 8 | 15 | nt | nt
CC(=O)Nc1ccc(-c2csc(NNC(=O)c3ccc(C)cc3)n2)cc1 | 30* | -1 | 10 | 5 | 23* | -1
O=C(Nc1nc(-c2ccccn2)cs1)c1ccc(-c2ccccc2F)o1 | 21* | 12* | -41 | nt | 24* | 4
COc1cccc(NC(=O)Nc2ccccc2C(N)=O)c1 | 6 | -6 | 3 | 10 | nt | nt
Cc1cccc2sc(NNC(=O)c3ccc(S(=O)(=O)N4CC(C)CC(C)C4)cc3)nc12 (stereo not given) | 47* | 5 | -13 | -26 | 47* | 3
CN(C)c1ccc(N=Nc2nccs2)cc1 | 25* | nt | nt | nt | 45* | 18*
CC(=O)N1CCc2c1cccc2S(=O)(=O)NC(CC(C)C)C(=O)Nc1ccc(F)cc1Cl (stereo not given) | -2 | nt | nt | nt | nt | nt
COC(=O)[C@]12C[C@H](CC(=O)NCCC(C)C)C(=O)N(Cc3ccco3)C1=C[C@H](C(C)C)O[C@@H]2C1CC1 | -7 | nt | nt | nt | nt | nt
O=c1cc(-c2ccccc2)[nH]n1-c1nc2ccccc2[nH]1 | 19* | -8 | -31 | 24 | 14 | -1
O=C(CCc1ccccc1)N[C@H]1[C@H](OC(=O)c2ccco2)CCC[C@@]12C(=O)N(Cc1ccccc1)c1ccccc12 | -7 | nt | nt | nt | nt | nt
NC(=S)NN=Cc1nccc2c(C(F)(F)C(F)(F)C(F)(F)F)cccc12 | 31* | nt | nt | nt | 39* | -4 | BODIPY interf DR=>122
CC(C)NC(=S)N/N=C/c1ccc2c(c1)OCCO2 | 19* | -2 | 6 | 4 | 18 | -5
CC(C)c1ccccc1NC(=S)NCC1(N(C)C)CCCCC1 | 20* | -1 | 10 | -12 | 26* | -8
O=C1C[C@@H](O)[C@H](O)c2cccc(O)c21 | -2 | nt | nt | nt | nt | nt
SMILES | sPLA2-III inh | GRIN3A LBD mod | UBC13 polyUb | SUMO HTRF inh | hGIII sPLA2 conf | BODIPY interf | others
CCCn1nnc(NC(=O)c2ccc(OCC)c(Cl)c2)n1 | 24* | -9 | -3 | 6 | -2 | -7
CCc1c(C)sc(NC(=O)c2cccs2)c1C#N | 20* | -6 | 3 | 8 | 25* | -3
Cc1ccc(OCCCN2C(=O)C(=O)c3cccc(C)c32)cc1 | 26* | -2 | -12 | 2 | 26* | -3
CCN(CC)c1ccc(-c2nn3c(-c4ccccc4Cl)nnc3s2)cc1 | -2 | nt | nt | nt | nt | nt
CCCCNC(=S)NNC(=O)c1csc(C)c1C | 27* | -1 | 4 | -1 | 29* | -2 | BODIPY interf DR=>122
COC(=O)C(Oc1ccc2c(-c3ccc(OC)cc3)cc(=O)oc2c1)c1ccccc1 (stereo not given) | -4 | 0 | -6 | 8 | nt | nt
Cc1ccc(NC(=S)N/N=C2/CCCCc3ccccc32)cc1 | 24* | -7 | -4 | -34 | 31* | -3 | BODIPY interf DR=>122
COC(=O)c1sc2ccccc2c1NC(=O)c1ccc(S(=O)(=O)N2CC(C)CC(C)C2)cc1 (stereo not given) | 4 | 1 | 24 | 28 | nt | nt
O=C(OCc1ccccc1)C1=NNC2C(=O)N(c3ccccc3)C(=O)C12 (stereo not given) | 23* | -3 | 7 | -2 | 1 | -3
COCCCN1C(=O)[C@H](CC(=O)NCC23CC4CC(CC(C4)C2)C3)[C@]2(C(=O)OC)CCCCC=C12 | -4 | nt | nt | nt | nt | nt
FC(F)(F)c1cccc(CC2CN(Cc3ccccc3)Cc3ccccc3N2c2cc(Cl)cc(Cl)c2)c1 (stereo not given) | 27* | nt | nt | nt | -4 | 3
CC(C)(C)c1ccc(C#C[C@@H]2C=C[C@@H](O)[C@@H](CO)O2)cc1 | 20* | nt | nt | nt | -2 | -12
COCCSc1ncccc1-c1nc2ccccc2[nH]1 | 4 | nt | nt | nt | nt | nt
CCOc1ccc(CSC(=N)N)cc1Cl | 26* | -1 | -3 | 12 | 8 | -8
Cc1ccc(-c2csc(N3CCN(c4cc5c(cc4Cl)nc(C(C)N)n5CCCO)CC3)n2)cc1 (stereo not given) | 23* | -3 | 7 | -5 | 20* | -3
COc1ccc(-n2c(SCC(=O)Nc3ccc(S(=O)(=O)Nc4nccs4)cc3)nnc2-c2cccs2)cc1 | -43 | nt | nt | nt | nt | nt
COc1cccc(CO[C@H]2C=C[C@@H](c3ccccc3)O[C@@H]2COC(C)=O)c1 | 3 | nt | nt | nt | nt | nt
C[C@H]1CCCN1c1ccc2c(c1)O[C@@H]1CCN(C1)S2(=O)=O | 3 | nt | nt | nt | nt | nt
CC(C)(C)c1ccc(S(=O)(=O)NCC(=O)N2CCN(c3ncccn3)CC2)cc1 | 2 | nt | nt | nt | nt | nt
CC(C)CNC(=O)/C=C/c1cccs1 | 22* | -1 | -14 | -3 | 0 | -2
O=C(N1CCOCC1)C12CC3CC(C1)CC(n1cnc(Cl)n1)(C3)C2 | 21* | -1 | -3 | -5 | 1 | -3
O=C(CSc1nc2ccccc2o1)NN=C/C=C\c1ccccc1[N+](=O)[O-] | -7 | nt | nt | nt | nt | nt
CC(C)CCNC(=O)COc1ccc2c3c(c(=O)oc2c1)CCC3 | -3 | -1 | 4 | 8 | nt | nt
CC(=O)C(C(C)=O)C1(O)C(=O)c2ccccc2C1=O | 22* | -6 | -14 | 94* | -5 | -4
